High-throughput results (PubChem)
NR3A LBD binder: binders of NR3A ligand-binding domain, primary screen, biophysical, differential scanning fluorimetry, uHTS; Glutamate receptor ionotropic, NMDA 3A (GRIN3A) ligand-binding domain; NR3A LBD differential scanning fluorimetry, Tm shift; 0% = protein alone, 100% = glycine-bound protein; Tm shift relative to glycine control, % at 25 µM; hit rate 2.5% among 340,000; AID 1259313, 2017;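 active = melting temperature shift of at least 10% of the positive control shift, at one fixed dose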
UBC13 polyUb: UBC13 polyubiquitin chain formation inhibitors, primary screen, biochemical, TR-FRET, uHTS; inhibition, % at 20 µM; Ubiquitin-conjugating enzyme E2 N (Homo sapiens), P61088; hit rate 0.47% among 330,000; in the data active = inhibition above about 45%, passing the limit was not always enough; inconclusive = no clear call, values can overlap the other calls
dFosB act: activators of delta FosB homodimer, primary screen, biochemical, fluorescence polarization, TAMRA-CDK5 oligo, single point; Protein FosB (Mus musculus), P13346; purified delta FosB; percent of positive-control signal above neutral wells; activation, % at 25 µM; hit rate 0.99% among 340,000;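 active = mean activation above about 17%, with every replicate also reaching it, limit read from the data, passing the limit was not always enough; inconclusive = only one of the two conditions met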
Target sequence (P13346 whole entry, looked up): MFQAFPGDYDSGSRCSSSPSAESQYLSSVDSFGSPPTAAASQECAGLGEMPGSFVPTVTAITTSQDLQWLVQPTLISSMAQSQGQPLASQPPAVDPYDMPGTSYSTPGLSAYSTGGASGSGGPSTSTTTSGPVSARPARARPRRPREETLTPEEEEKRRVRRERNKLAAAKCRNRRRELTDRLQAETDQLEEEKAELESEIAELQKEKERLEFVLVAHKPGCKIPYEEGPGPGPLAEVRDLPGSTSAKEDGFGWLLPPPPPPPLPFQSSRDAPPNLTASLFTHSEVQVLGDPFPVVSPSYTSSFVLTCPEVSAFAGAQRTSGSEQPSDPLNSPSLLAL
Yeast superoxide: reduction of superoxide in aged yeast, primary screen, HTS | S. cerevisiae aged cells, superoxide DHE fluorescence; active compounds read low | superoxide response (% of plate mean), % at 10 µM | hit rate 0.18% among 330,000;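 active = superoxide response under a set limit, about three screen SD below normal, cut at about 65% in these data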;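 note: yeast aged for seven days with compound at 30 °C before DHE staining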
NALP1 yeast inh: NALP1 inflammasome inhibitors in reconstituted yeast, colorimetric, S. cerevisiae, triplicate retest; S. cerevisiae NALP1/ASC/caspase-1 growth, X-gal OD620, 72 h; inhibition, % at 10 µM; hit rate 0.61% among 280,000; AID 2071, 2009; in the data active = inhibition mostly above about 24%, no sharp cut-off; inactive = mostly below about 32%
Each line names hits and unclear results; the compound was inactive in the other large screens; ! = not confirmed by another sample. In the library only some 4.3% were active in any assay of this set; here they are far more common.

CCN1C(=O)[C@H]2[C@@H](c3ccc(-c4ccc(Cl)c(Cl)c4)c(OC)c3)N[C@@](Cc3ccccc3)(C(=O)OC)[C@H]2C1=O	none (no result: NALP1 yeast inh)
NS(=O)(=O)c1ccc(NNC(=O)c2ccc(F)cc2F)cc1	none (no result: NALP1 yeast inh)
CCC(=O)n1nc(-c2ccccc2)nc1N	none
Cc1cc(O)c(-c2cc(C(=O)Nc3cccnc3)[nH]n2)cc1C	NR3A LBD binder 26.5, NALP1 yeast inh 37.3
Cc1ccc(C)c(NC(=S)NC(NC(=O)OCc2ccccc2)C(Cl)(Cl)Cl)c1 (stereo not given)	NR3A LBD binder 15
Nc1ccc(N2CCCCC2)c(S(=O)(=O)Nc2ccccc2Cl)c1	none
C[C@@H](C(=O)NCc1ccccc1)N1C(=O)C2CC=CCC2C1=O (stereo not given in full)	NALP1 yeast inh 36.4
CCOC(=O)c1cc(CN2CCOCC2)oc1-c1ccccc1	NR3A LBD binder 10
CCOC(=O)Nc1cccnc1Sc1ccc(Cl)cc1	none (no result: NALP1 yeast inh)
COc1ccc(S(=O)(=O)N2CCCC2CNC(=O)C(=O)Nc2ccc(F)cc2)cc1 (stereo not given)	NR3A LBD binder 11 (no result: NALP1 yeast inh)
Cc1cc(C)c2sc(N(CCCN(C)C)C(=O)c3ccc(Br)s3)nc2c1	none
COc1cccc(-c2cc(C(=O)N3C(C)CCCC3C)no2)c1 (stereo not given)	NALP1 yeast inh 43
Cc1nc(Nc2ccc(S(N)(=O)=O)cc2)sc1C(=O)Nc1ccccc1	NR3A LBD binder 33
CN1CCN(c2ccc(NC(=O)c3cccc(OCc4ccccc4)c3)cc2)CC1	NALP1 yeast inh 31
CC(=O)Nc1c(I)c(NC(C)=O)c(I)c(C(=O)O)c1I	NR3A LBD binder 13!
O=C(Nc1ccc(-c2nc3cc(Cl)ccc3c(=O)o2)cc1)c1ccco1	NR3A LBD binder 11.2
Cc1nc2c(N=Nc3ccccc3F)c(N)nn2c(N)c1C#N	NR3A LBD binder 15
O=C(NCC1OCCc2ccccc21)c1ccc(NC(=O)c2cccc(Br)c2)cc1 (stereo not given)	NR3A LBD binder 28
N#Cc1cccc(NC(=O)NCCc2c[nH]c3ccccc23)c1	NR3A LBD binder 11
COC(=O)C1=C(O)/C(=C\c2ccc(OCC(=O)Nc3ccc(OC)cc3)cc2)N=C1C	none
O=C(Nc1ccc(Cl)cc1)c1ccco1	none
O=C1C2C3C=CC(c4ccccc4)(C2C(=O)N1c1cccc(Cl)c1)C1C(=O)N(c2cccc(Cl)c2)C(=O)C31 (stereo not given)	NR3A LBD binder 23 (no result: NALP1 yeast inh)
CCOc1c(Cl)cc(/C=N/NC(N)=S)cc1OC	none
CC(=O)Nc1ccc(S(=O)(=O)N(C)CC(=O)N/N=C/c2ccncc2)cc1	none
O=C1C2C3CCCC3=C3CCCC3C2C(=O)N1c1cccc(Cl)c1 (stereo not given)	none
CC(=O)Nc1nnc(SCC(=O)c2ccc3c(c2)Cc2ccccc2-3)s1	NR3A LBD binder 15
CCCc1nnc(SCC(=O)Nc2cccc(Cl)c2Cl)o1	none
Cc1nc(C)c(-c2csc(Nc3cccc(O)c3)n2)s1	NR3A LBD binder 20
COc1ccccc1N(C)S(=O)(=O)c1ccc(C(=O)N(C)Cc2ccc(OC(F)F)cc2)cc1	none (no result: Yeast superoxide, NALP1 yeast inh)
COc1ccc(CCN(Cc2nc(-c3ccccc3)no2)Cc2nc(-c3ccccc3)no2)cc1OC	NR3A LBD binder 16
COc1ccc(Nc2nc(N)c([N+](=O)[O-])c(NCc3ccccc3)n2)cc1	dFosB act 29
Cc1ccc(NC(=O)c2cc(-c3ccccc3)n[nH]2)cc1	NR3A LBD binder 10.3
COc1ccccc1OCC(=O)NNC(=O)C1CCN(c2ncnc3sc(C)c(C)c23)CC1	none (no result: NALP1 yeast inh)
CCCNC(=O)C(Cc1ccccc1C)NC(=O)c1ccc(C(F)(F)F)cc1 (stereo not given)	none (no result: NALP1 yeast inh)
Cn1nccc1C(=O)NC1CCCc2c1cnn2-c1ccc(C(C)(C)C)cc1 (stereo not given)	NR3A LBD binder 16
O=C(NC(=S)Nc1cccc(F)c1)c1cccc([N+](=O)[O-])c1	none
